Screening results from PubChem BioAssay.
Compounds with a hit are over-represented: about 2.4% of the library has one in this group of screens.
S2 tox = Viability Counterscreen for Primary qHTS for Inhibitors of ATXN expression; S2 cells (HEK-293 line with an ATXN2-luciferase reporter) viability, CellTiter-Fluor protease fluorescence, 24 h; Potency, µM (titrated, usually from 56.7 µM), hits mostly cytotoxic; actives 0.49% (n = 400,000); AID 651635, 2014; further: nearly all actives have a fitted effect of over 40% in size
HepG2 viability = qHTS for Inhibitors of TGF-b: Cytotox Counterscreen; HepG2 CAGA-GFP viability, ATP luminescence, 18 h; Potency, µM (series often up to 46.1 µM), usual class: cytotoxic; actives 0.76% (n = 410,000)
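CellTiter-Glo luminescence gave cytotoxicity after 18 hours at 37 degrees C. The cells were HepG2 CAGA-GFP in 1% FBS DMEM, stimulated with 500 pg/mL TGF-beta after compound addition. %Activity was normalised to no-cell wells (complete cell-killing) and DMSO (no toxicity), and curves were fitted and classified.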
ATXN2 expr inh = Primary qHTS for Inhibitors of ATXN expression. Potency, µM (doses to about 57 µM), most hits filed as inhibitors. actives 0.72% (n = 360,000). HEK-293 ATXN2-luciferase reporter, luminescence, 24 h; further: nearly all actives have a fitted effect of over 55% in size
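qHTS (up to 57 uM final) was run with 24 h compound exposure of reporter cells at 37 °C. Each well was multiplexed: SteadyGlo luminescence measured ATXN2-luciferase expression after a fluorogenic Gly-Phe-AFC viability readout (25 uM final).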
TGFb SMAD3 inh = qHTS for Inhibitors of TGF-b | HepG2 CAGA-GFP TGF-b/SMAD3 reporter, GFP fluorescence, 18 h; TGF-beta stimulated, 500 pg/mL final | Potency, µM (series often up to 46.1 µM), most hits filed as inhibitors | actives 1.2% (n = 410,000) | AID 588855, 2011; further: nearly all actives have a fitted effect of over 65% in size
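HEPG2 CAGA-GFP cells (1000/well, DMEM with 1% FBS) were pre-incubated 2 h at 37 degrees C, given compound by pin tool, then stimulated with TGF-beta at 500 pg/mL final for 18 h before per-cell GFP fluorescence imaging.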
Anesthetic bind = qHTS Assay for Identification of Novel General Anesthetics | Potency, µM (top dose mostly 77.5 µM), actives largely listed as inhibitors | Ferritin light chain (Equus caballus), P02791 | apoferritin/1-aminoanthracene competitive binding, fluorescence | AID 485281, 2010 | actives 0.074% (n = 350,000); further: nearly all actives have a fitted effect of over 20% in size
Target sequence (P02791 2-175 limits assumed): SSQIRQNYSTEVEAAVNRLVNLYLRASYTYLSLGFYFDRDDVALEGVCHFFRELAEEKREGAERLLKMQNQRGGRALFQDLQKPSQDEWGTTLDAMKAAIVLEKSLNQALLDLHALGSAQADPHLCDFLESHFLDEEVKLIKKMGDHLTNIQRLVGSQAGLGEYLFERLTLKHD
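Horse-spleen apoferritin (10 uM) was mixed with 50% saturated 1-aminoanthracene in PBS, exposed to compounds for 10 min at room temperature, and read for fluorescence (ex 380 nm, em 535 nm). Competitive displacement was fitted with a four-parameter Hill equation.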
A number is an active result; [ ] = remark or other dose. The call rests on the fitted dose curve; in most records, active means well fitted curve in the direction sought with a large enough effect; inconclusive means small, poorly fitted or top-dose-only effect, or another doubt; inactive means no such curve, though single readings can be large; an effect the other way counts as inactive or inconclusive.

Results for COc1ccc(-c2n[nH]c(C)c2-c2cnn(-c3ccccc3)c2)c(O)c1 ?
S2 tox: inactive; HepG2 viability: inactive; ATXN2 expr inh: inactive; TGFb SMAD3 inh: 12.6µM; Anesthetic bind: inactive

What do the screens show for `Cc1ccc(NC(=O)Cn2c(=O)n(Cc3ccco3)c(=O)c3ccccc32)cc1`?
S2 tox: inactive; HepG2 viability: inactive; ATXN2 expr inh: inactive; TGFb SMAD3 inh: inactive; Anesthetic bind: inactive

Results for CCc1nc2c(OCCC3CCCCC3)cccn2c1N(C)C(=O)c1ccc(C)cc1 ?
S2 tox: inconclusive; HepG2 viability: 20µM; ATXN2 expr inh: inconclusive; TGFb SMAD3 inh: inconclusive

How did CCOC(=O)C(=Cc1cc(=O)c(OC)co1)C(=O)OCC do in these assays?
S2 tox: inconclusive; HepG2 viability: 14µM; ATXN2 expr inh: inconclusive; TGFb SMAD3 inh: 7.1µM; Anesthetic bind: inactive

Results for COc1cc(/C=c2\[nH]c(=O)/c(=C/c3cc(OC)c(OC)c(OC)c3)[nH]c2=O)cc(OC)c1OC ?
HepG2 viability: inactive; TGFb SMAD3 inh: inactive

Results for CC(C)(c1ccccc1)c1ccc(OCCCNCCO)cc1 ?
S2 tox: inconclusive; HepG2 viability: inactive; ATXN2 expr inh: inactive; TGFb SMAD3 inh: inactive; Anesthetic bind: 11µM

Results for CN1CCN(C2=C(Cl)C(=O)C(c3cnc(N4CCCCC4)s3)=C(Cl)C2=O)CC1 ?
S2 tox: 25µM; HepG2 viability: inactive; ATXN2 expr inh: inconclusive; TGFb SMAD3 inh: inconclusive; Anesthetic bind: inactive

How did CCCCCCn1c(SCC#N)nc2ccccc2c1=O do in these assays?
HepG2 viability: inactive; TGFb SMAD3 inh: inactive

What do the screens show for `CCOc1ccc(S(=O)(=O)Nc2ccc3c(c2)OCO3)cc1`?
S2 tox: inactive; HepG2 viability: inactive; ATXN2 expr inh: inactive; TGFb SMAD3 inh: inactive; Anesthetic bind: inactive

What do the screens show for `CCCCC[C@H](O)/C=C/C1C(=O)C=C[C@H]1C/C=C\CCCC(=O)OC` (stereo not given in full)?
HepG2 viability: inactive; ATXN2 expr inh: inconclusive; TGFb SMAD3 inh: 22µM

What do the screens show for `Cc1ccc2c(CN(C)Cc3ccc(OC(F)F)cc3)cc(=O)oc2c1C`?
S2 tox: inactive; HepG2 viability: 13µM; ATXN2 expr inh: inactive; TGFb SMAD3 inh: inactive; Anesthetic bind: inactive

How did FC(F)(F)c1cccc(CN2CCC(c3cc(-c4cccs4)n[nH]3)CC2)c1 do in these assays?
S2 tox: inconclusive; HepG2 viability: 20µM; ATXN2 expr inh: inconclusive; TGFb SMAD3 inh: inconclusive; Anesthetic bind: inactive

How did O=c1c2cc(F)ccc2sn1-c1ccccc1 do in these assays?
S2 tox: 13µM; HepG2 viability: inactive; ATXN2 expr inh: inconclusive; TGFb SMAD3 inh: 11µM

Results for COC(=O)C/C=C\[C@@H](C)[C@@H](/C=N\O[C@@H](C)CN1CCCCc2nc(C)c(C)cc21)NS(=O)(=O)c1ccc(C)cc1 ?
Anesthetic bind: inactive[15.3 µM]

How did CC1CCN(S(=O)(=O)c2ccc3c(c2)N(CC(=O)NCCc2ccc(Cl)cc2)C(=O)CO3)CC1 do in these assays?
S2 tox: 28.2µM; HepG2 viability: inactive; ATXN2 expr inh: inconclusive; TGFb SMAD3 inh: 12.6µM; Anesthetic bind: inactive

What do the screens show for `O=C(O)c1ccc(COc2ccccc2Cl)cc1`?
S2 tox: inactive; HepG2 viability: inactive; ATXN2 expr inh: inactive; TGFb SMAD3 inh: inactive; Anesthetic bind: inactive

Results for CC(C)NC(=O)CN1C(=O)c2ccccc2S1(=O)=O ?
S2 tox: inactive; HepG2 viability: inactive; ATXN2 expr inh: inactive; TGFb SMAD3 inh: inactive; Anesthetic bind: inactive

What do the screens show for `OC(CNCCC1C=Nc2ccccc21)Cn1c2ccc(Cl)cc2c2cc(Cl)ccc21` (stereo not given)?
HepG2 viability: inactive; ATXN2 expr inh: 32µM; TGFb SMAD3 inh: inconclusive; Anesthetic bind: inactive

Results for N#Cc1cc([N+](=O)[O-])ccc1NC(=O)COC(=O)C12CC3CC(CC(C3)C1)C2 ?
Anesthetic bind: 35µM

Results for O=C(Nc1ccc(Nc2ccccc2)cc1)C(Cl)Cl ?
S2 tox: inconclusive; HepG2 viability: inactive; ATXN2 expr inh: inactive; TGFb SMAD3 inh: 13µM; Anesthetic bind: inconclusive

Results for C[C@H]1COC[C@@H](C/C=C/c2ccccc2)N1c1ccccc1 ?
S2 tox: inactive; HepG2 viability: inactive; ATXN2 expr inh: inactive; TGFb SMAD3 inh: inactive

How did Oc1ccc(/C=N/Nc2ccnc3cc(Cl)ccc23)c(O)c1O do in these assays?
S2 tox: inactive; HepG2 viability: inactive; ATXN2 expr inh: inactive; TGFb SMAD3 inh: inactive; Anesthetic bind: inactive

What do the screens show for `CC(C)c1ccc(CNC(=O)C(=O)NCC2CCCO2)cc1` (stereo not given)?
S2 tox: inactive; HepG2 viability: inactive; ATXN2 expr inh: inactive; TGFb SMAD3 inh: inactive; Anesthetic bind: inactive

Results for Cc1ccc(C(c2ccccc2)c2c(C)[nH]c3ccccc23)s1 (stereo not given) ?
S2 tox: inconclusive; HepG2 viability: inactive; ATXN2 expr inh: inconclusive; TGFb SMAD3 inh: 14.1µM; Anesthetic bind: inconclusive

How did Cc1ccc2c(c1)CN(CCNC(=O)C(C)Oc1ccccc1)CC(C)O2 (stereo not given) do in these assays?
S2 tox: inactive

Results for COC(=O)C1=C[C@@H](C(=O)OC)[C@@H]2C3=C(C(=O)C2(C)C)[C@H](C)n2c(=O)n(C)c(=O)n2[C@@H]3C1 ?
HepG2 viability: inactive; TGFb SMAD3 inh: inconclusive; Anesthetic bind: inactive

Results for N#C/C(=N\Nc1cccc([N+](=O)[O-])c1)C(=O)c1ccc(Br)cc1 ?
S2 tox: inconclusive; HepG2 viability: inactive; ATXN2 expr inh: 9.5µM; TGFb SMAD3 inh: 6.3µM; Anesthetic bind: inactive

How did O=C(O)Cn1cc(F)c(=O)[nH]c1=O do in these assays?
S2 tox: inactive; HepG2 viability: inactive; ATXN2 expr inh: inactive; TGFb SMAD3 inh: inactive
